Measurements taken from PubChem BioAssay AID1259372 (The Scripps Research Institute Molecular Screening Center, 2018).
Hit rate of the full screen: of about 4,700 compounds, about 760 (16%) were called active. Only a sample is shown. A number with no mark means an inactive call.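 How the source made its calls: active means inhibition above a cutoff derived from the DMSO control wells (cut at about 28% in these data); inactive means the rest.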

Each compound was assayed against Microphthalmia-associated transcription factor (Homo sapiens) (UniProt O75030) (assay: MITF inhibitors, retest of hits, confirmation, biochemical, AlphaScreen, triplicate (AID 1259372)). Conditions: AlphaScreen MITF homodimerization, biotin/His-MITF beads; at 2.6 µM; hits give high values.
Chain of Microphthalmia-associated transcription factor (Homo sapiens) (O75030 whole entry, looked up): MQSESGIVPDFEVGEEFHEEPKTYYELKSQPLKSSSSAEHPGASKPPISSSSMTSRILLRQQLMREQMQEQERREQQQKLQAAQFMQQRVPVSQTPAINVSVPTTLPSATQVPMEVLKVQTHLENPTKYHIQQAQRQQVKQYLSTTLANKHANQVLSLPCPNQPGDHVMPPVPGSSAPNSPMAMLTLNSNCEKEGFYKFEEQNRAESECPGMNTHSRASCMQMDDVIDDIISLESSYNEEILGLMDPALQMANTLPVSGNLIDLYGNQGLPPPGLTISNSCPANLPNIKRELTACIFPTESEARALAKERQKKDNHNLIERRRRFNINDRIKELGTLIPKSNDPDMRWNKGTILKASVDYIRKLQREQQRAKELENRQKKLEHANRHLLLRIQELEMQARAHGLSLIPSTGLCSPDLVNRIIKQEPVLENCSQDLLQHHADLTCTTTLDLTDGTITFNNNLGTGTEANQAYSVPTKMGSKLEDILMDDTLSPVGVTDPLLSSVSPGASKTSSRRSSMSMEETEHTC

| SMILES | inhibition |
| --- | --- |
| COc1cc(CN2CCN(Cc3ccc(C)cc3)CC2)c([N+](=O)[O-])cc1OC | 6.72% |
| Cc1nc2sc(C(c3ccccc3Cl)N3CCC4(CC3)OCCO4)c(O)n2n1 (centres undefined) | 13.8% |
| Cc1cc(C(C)(C)C)ccc1OCCN1CCNCC1 | -3.14% |
| C[C@@H](OCc1ccccc1)[C@@H]1NC(=O)[C@H]2CN(C(=O)Nc3cccc(F)c3)CCN2C1=O | 68.9% (active) |
| O=C1c2ccccc2C(O)N1Cc1ccccc1Cl (centres undefined) | -9.08% |
| C=CCNCCOCCOc1cc(C)ccc1C(C)(C)C | 7.1% |
| CC(=O)NS(=O)(=O)c1ccc(-c2ccc(C=C(C#N)C#N)o2)cc1 | -19.5% |
| COc1ccc(CN2CCN(C3CCC(C)CC3)CC2)c(OC)c1OC (centres undefined) | 2.96% |
| OCCOCCN1CCN(Cc2ccc(Cl)cc2)CC1 | 1.57% |
| COc1ccc(OC)c(CN2CCN(Cc3ccc(Cl)cc3)CC2)c1 | 7.55% |
| CCN1CCN(CCOCCOc2ccccc2OCc2ccccc2)CC1 | 2.12% |
| CC1CCC2C(=O)N(c3ccc(I)cc3)C(=O)C2C1 (centres undefined) | -5.9% |
| CCN(CCN(C)C)Cc1c(Cl)cccc1Cl | -9.82% |
| Cc1cnc(NCc2ccc3c(c2)OCO3)nc1Nc1ccccc1 | -0.48% |
| COC(=O)c1sc(NC(=O)c2ccccc2C)c(C#N)c1C | -8.1% |
| COc1cc2nc(-c3cccc(C(C)=O)c3)nc(N)c2cc1OC | -8.94% |
| COc1cccc(-c2ncnn2-c2sc3c(c2C#N)CCCCC3)c1 | -10.4% |
| O=C(Nc1ccc(-c2ccncc2)c(C(F)(F)F)c1)C1COc2ccccc2O1 (centres undefined) | 42.5% (active) |
| COc1ccc(Br)cc1CN1CCN(CCOCCO)CC1 | -4.85% |
| CCCCC(=O)NCc1ccc(F)cc1 | 17.4% |
| COc1ccc(NC(=O)c2cc3n(n2)C(C(F)(F)F)CC(c2ccc(OC)c(OC)c2)N3)cc1OC (centres undefined) | -8.79% |
| Cc1ccc(NC(=O)COC(=O)CCC(=O)Nc2sc3c(c2C(N)=O)CCC3)cc1F | 87.4% (active) |

| SMILES | inhibition |
| --- | --- |
| COc1ccccc1CN1CC(C)OC(C)C1 (centres undefined) | -2.69% |
| Cc1cc(S(=O)(=O)Nc2ccc3c(c2)OCCO3)ccc1-n1cnnn1 | 5.76% |
| COc1ccc(COCC(O)CNCC(C)(C)CN(C)C)cc1OC (centres undefined) | 3.01% |
| Cc1cccc(OCCN2CCNCC2)c1C | -3.54% |
| CN1CCC(N2CCN(c3ccccc3Cl)CC2)CC1 | 10.4% |
| CCCS(=O)(=O)N1CCN(C(C)C)CC1 | 10.5% |
| CCOc1cc(CN2CCN(Cc3ccccn3)CC2)ccc1OC | 13.2% |
| Cc1ccc(OCCCCNCCN2CCOCC2)c(Br)c1 | 5.77% |
| Cc1nc(NC(=O)c2cc(Br)ccc2Cl)sc1C | 11% |
| CN(CCC(=O)O)Cc1cccc(Cl)c1 | -8.04% |
| O=C(O)CCCCC1SCC2NC(=O)NC21O (centres undefined) | 116% (active) |
| N#C/C(=C/c1ccc(-c2ccc3c(c2)C(=O)NC3=O)o1)C(=O)O | 6.58% |
| O=[N+]([O-])c1ccccc1S(=O)(=O)N1CCN(C2Cc3ccccc3C2)CC1 | 4.35% |
| CCS(=O)(=O)N1CCN(C2CCCCC2C)CC1 (centres undefined) | -1.17% |
| CC(C)c1ccc(C2/C(=C(/O)c3ccccc3)C(=O)C(=O)N2CCN(C)C)cc1 (centres undefined) | 4.9% |
| O=C(c1ccccc1)N1CCN(C2CCCC2)CC1 | -3.05% |
| Cn1c(-c2ccc(F)cc2)cnc1NCc1cccnc1 | -19.5% |
| Cc1ccc(CN2CCN(Cc3ccncc3)CC2)cc1 | 15.2% |
| CCN1CCN(CC(=O)N/N=C/c2cccc(Cl)c2)CC1 | 2.25% |
| Clc1cccc(CN2CCN(C3CCCC3)CC2)c1 | 12.9% |
| CC1CCN(S(=O)(=O)c2ccc(Cl)c(C(=O)Nc3ccccc3[N+](=O)[O-])c2)CC1 | 16.1% |
| CC(=O)N1CCN(CC(=O)Nc2ccc(C)c(F)c2)CC1 | -10.5% |

| SMILES | inhibition |
| --- | --- |
| CCSc1ccccc1C(=O)N1CCN(c2ccc(-c3ccccn3)nn2)CC1 | 111% (active) |
| CSc1ccc(CN2CCN(S(=O)(=O)c3ccc([N+](=O)[O-])cc3)CC2)cc1 | 19.9% |
| COc1cccc(/C=C(\C#N)c2nc3ccccc3[nH]2)c1OCc1ccc(Cl)cc1Cl | 0.99% |
| CC(=O)c1ccc(NC(=O)C(C)NCc2ccc(C)cc2)cc1 (centres undefined) | 3.11% |
| COc1cc(CN2CCN(Cc3cccnc3)CC2)cc(OC)c1OC | 6.15% |
| O=C1NC(c2ccccc2[N+](=O)[O-])C(C(=O)c2cccs2)C(O)(C(F)(F)F)N1 (centres undefined) | 4.8% |
| COC(=O)C(C)CN1CCN(Cc2ccc3c(c2)OCO3)CC1 (centres undefined) | 1.84% |
| COC(=O)C1(C)NC(c2ccc(C)cc2)C2C(=O)N(c3ccc(F)cc3)C(=O)C21 (centres undefined) | 11.8% |
| CC(c1ccccn1)N(CCN(C)C)C(=S)Nc1ccccc1F (centres undefined) | 19.9% |
| O=C(c1cccc(Cl)c1)N1CCN(Cc2cccnc2)CC1 | 16.8% |
| Cc1ccccc1NC(=O)NCCOc1cc(N2CCCC2)ncn1 | 6.75% |
| CCc1cccc(OCCOCCn2ccnc2)c1 | 0.99% |
| CCN1CCN(CC(O)COc2cccc(C(=O)OC)c2)CC1 (centres undefined) | -4.86% |
| Cn1c(=O)oc2cc(S(=O)(=O)N3CCC(C(=O)NC(C)(C)C)CC3)ccc21 | -16.9% |
| Cn1c(=NC(=O)COc2ccccc2)sc2cc(S(C)(=O)=O)ccc21 | 4.53% |
| O=S(=O)(c1ccc(F)cc1)N1CCN(Cc2ccccc2C(F)(F)F)CC1 | 3.94% |
| CCc1ccc(OCCCCn2ccnc2)cc1 | -7.12% |
| CN1CCN(CCOCCOc2ccccc2Cl)CC1 | 6.9% |
| c1ccc(CCCCNc2nccc(Nc3ccncn3)n2)cc1 | -1.64% |
| CCc1ccc(NC(=O)CS(=O)CC(=O)NCCCc2ccccc2)cc1 (centres undefined) | 44.5% (active) |
